Here are results for 14 molecules from the supplement of paper PMC9262897, “Low-cost anti-mycobacterial drug discovery using engineered E. coli” (Nature Communications, 2022).

SMILES strings stand for the structures. Where a name gives a salt, the structure may show the parent alone. ± gives the standard deviation of the averaged measurements.

The assay concerns E. coli TESEC Mtb Asd. Put plainly: growth (OD600 after 10 h); higher = more growth (less inhibition). Conditions: arabinose induction (level): Low; compound 0.1 mM; raw OD600 reference: median of DMSO wells 0.417, cell-free background 0.041. The procedure:
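TESEC E. coli strains in which the native enzyme is deleted and replaced by arabinose-inducible Mtb Asd, DapB, CysH or TrpD, each grown in its selective medium. Strains were screened against the Prestwick library at 0.1 mM and 1% DMSO in 384-well format at low and high arabinose induction. Growth is read as OD600 after 10 h in triplicate.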
Molecule `CC(C)(C)NCC(O)c1ccccc1Cl` (centres undefined) [Tulobuterol] registered a growth of 0.296 ± 0.019.

For the molecule `Clc1ccc(C(OCCN2CCCCC2)c2ccccc2)cc1` (centres undefined) [Cloperastine hydrochloride], the growth was 0.154 ± 0.0084.

`CN(C)C(=O)Oc1cc(OC(=O)N(C)C)cc(C(O)CNC(C)(C)C)c1` (centres undefined) [Bambuterol hydrochloride]: the growth came to 0.39 ± 0.047.

The molecule `C[C@@H]1C[C@@H]([C@H](O)CC2CC(=O)NC(=O)C2)C(=O)[C@@H](C)C1` [Cycloheximide] showed a growth of 0.443 ± 0.042.

For the molecule `CC(Cc1ccc(O)cc1)NCC(O)c1cc(O)cc(O)c1` (centres undefined) [Fenoterol hydrobromide], the growth amounted to 0.419 ± 0.025.

`COc1ccc(CCN)cc1OC` [Homoveratrylamine] gave a growth of 0.353 ± 0.087.

The molecule `C(#CCN1CCCC1)CN1CCCC1` [Tremorine dihydrochloride] had a growth of 0.464 ± 0.029.

For the molecule `O=C1CC[C@@]2(O)[C@H]3Cc4ccc(O)c5c4[C@@]2(CCN3CC2CC2)[C@H]1O5` [Naltrexone hydrochloride dihydrate], the growth came out at 0.443 ± 0.05.

`C[N+]1(C)CCCC(OC(=O)C(O)(c2ccccc2)c2ccccc2)C1` (centres undefined) [Mepenzolate bromide]: the growth came out at 0.461 ± 0.02.

For the molecule `C1CCc2nnnn2CC1` [Pentylenetetrazole], the growth was found to be 0.431 ± 0.017.

Molecule `CC(=O)NC1CCSC1=O` (racemic) [N-Acetyl-DL-homocysteine Thiolactone] had a growth of 0.451 ± 0.01.

Regarding `CNC(C)(C)Cc1ccccc1` [Mephentermine hemisulfate], the growth was 0.433 ± 0.033.

`N[C@@H]1C[C@H]1c1ccccc1` [Tranylcypromine hydrochloride] yielded a growth of 0.388 ± 0.012.

For the molecule `CC(NC(C)(C)C)C(=O)c1cccc(Cl)c1` (centres undefined) [Bupropion hydrochloride], the growth was 0.41 ± 0.03.
